# Assay results from PMC6212833.
# The full ranking holds about 2,000 compounds; the median of “B-score” is about -0.0024, and the highest 2% start at about 4. The entries come from a sample that favours the highest values as a whole.
# System: Balamuthia mandrillaris (ATCC PRA-291) trophozoites, axenic culture
# Experiment: primary screen, b score
# Conditions: 20 µM
# Summary of the method: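 Trophozoites (3,000/well) in axenic medium exposed to library drugs at 20 µM in 0.2% DMSO for 72 h; viability by CellTiter Glo luminescence at 2, 4 and 8 h. Controls: vehicle and freeze-thaw amoeba lysate; B-score corrects row, column and edge effects.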
row,Structure (SMILES),B-score
1,Cc1cc(C(C)(C)C)c(O)c(C(C)(C)C)c1,-0.212
2,Nc1nc(=O)n([C@@H]2CS[C@H](CO)O2)cc1F,-0.911
3,CNC(=O)c1c(I)c(NC(C)=O)c(I)c(C(=O)O)c1I,0.108
4,CO[C@H](C(=O)[C@@H](O)[C@@H](C)O)[C@@H]1Cc2cc3cc(O[C@H]4C[C@@H](O[C@H]5C[C@@H](O)[C@H](O)[C@@H](C)O5)[C@H](O)[C@@H](C)O4)c(C)c(O)c3c(O)c2C(=O)[C@H]1O[C@H]1C[C@@H](O[C@H]2C[C@@H](O[C@H]3C[C@](C)(O)[C@H](O)[C@@H](C)O3)[C@@H](O)[C@@H](C)O2)[C@H](O)[C@@H](C)O1,8.18
5,CC(=O)O[C@@]12CO[C@@H]1C[C@H](O)[C@@]1(C)C(=O)[C@H](O)C3=C(C)[C@@H](OC(=O)[C@H](O)[C@@H](NC(=O)OC(C)(C)C)c4ccccc4)C[C@@](O)([C@@H](OC(=O)c4ccccc4)C12)C3(C)C (some centres unmarked),-2.24
6,CCN1CCCC(OC(=O)C(c2ccccc2)c2ccccc2)C1 (centres unmarked),0.874
7,CC(C)(C)c1ccc(C(O)CCCN2CCC(C(O)(c3ccccc3)c3ccccc3)CC2)cc1 (centres unmarked),-2.26
8,Oc1ccnc(O)n1,1.41
9,CC(C)c1c(C(=O)Nc2ccccc2)c(-c2ccccc2)c(-c2ccc(F)cc2)n1CC[C@@H](O)C[C@@H](O)CC(=O)O,6.68
10,CC(C)n1c(/C=C/[C@@H](O)C[C@@H](O)CC(=O)O)c(-c2ccc(F)cc2)c2ccccc21 [255968-L3],-0.277
11,CC(C)n1c(/C=C/[C@@H](O)C[C@@H](O)CC(=O)O)c(-c2ccc(F)cc2)c2ccccc21 [255968-L2],3.74
12,CCC(=O)O[C@]1(C(=O)CCl)[C@@H](C)C[C@H]2[C@@H]3CCC4=CC(=O)C=C[C@]4(C)[C@@]3(F)[C@@H](O)C[C@@]21C [285821-L1],-1.34
13,Cc1ccccc1N1CCN(CCc2nnc3n2CCCC3)CC1,2.29
14,COC(=O)N/N=C/c1c[n+]([O-])c2ccccc2[n+]1[O-],2.88
15,O=C1CCc2ccc(OCCCCN3CCN(c4cccc(Cl)c4Cl)CC3)cc2N1 [756864-L1],1.99
16,CCOC(=O)/C=C(C)/C=C/C=C(C)/C=C/c1c(C)cc(OC)c(C)c1C,-0.469
17,C[N+](C)(C)CCCCCCCCCC[N+](C)(C)C,0.626
18,CCCCCCCCCCCCCCCC[N+](C)(C)C,10
19,C[N+](C)(C)CCCCCC[N+](C)(C)C,-0.576
20,CC1(C)NC(=O)N(c2ccc([N+](=O)[O-])c(C(F)(F)F)c2)C1=O [131481-L4],0.0858
21,CN(C)CC/C=C1/c2ccccc2Sc2ccc(Cl)cc21 [285943-L2],-0.683

row,Structure (SMILES),B-score
1,CCN(CC)CCOC(=O)C(c1ccccc1)c1ccccc1,-1.55
2,FC(F)(F)C(F)(F)C(F)(F)C(F)(F)C(F)(F)C(F)(F)C(F)(F)C(F)(F)Br,1.01
3,Cc1ccsc1/C=C/C1=NCCCN1C,2.44
4,CN1CCN(CC(=O)N2c3ccccc3C(=O)Nc3cccnc32)CC1,-0.953
5,C=C1CC[C@H](O)C/C1=C/C=C1\CCCC2(C)C1CCC2C(C)CCCC(C)C (some centres unmarked),-1.18
6,O=c1oc2cc(O)ccc2s1,1.79
7,C[C@@H]1CC[C@H]2[C@@H](C)C(O)O[C@@H]3O[C@@]4(C)CC[C@@H]1[C@]32OO4 (some centres unmarked),8.14
8,C[C@@H]1CC[C@H]2[C@@H](C)C(=O)O[C@@H]3O[C@@]4(C)CC[C@@H]1[C@]32OO4,11.9
9,CO[C@H]1O[C@@H]2O[C@@]3(C)CC[C@H]4[C@H](C)CC[C@@H]([C@H]1C)[C@@]24OO3,7.12
10,COC1O[C@@H]2O[C@@]3(C)CC[C@H]4[C@H](C)CC[C@@H]([C@H]1C)[C@@]24OO3 (some centres unmarked),-0.0904
11,CC(=O)[C@H]1CC[C@H]2[C@@H]3CC=C4C[C@@H](OC(=O)CCC(=O)O)CC[C@]4(C)[C@H]3CC[C@]12C,-2.77
13,C/N=C(\NC)NCc1ccccc1,-0.109
14,Cc1c(O)c(=O)ccn1C,-3.39
15,O=C1CN2Cc3c(ccc(Cl)c3Cl)N=C2N1,1.87
16,CCN(CC)CCOc1ccc(/C(=C(\Cl)c2ccccc2)c2ccccc2)cc1,-1.4
17,CC(=O)OC(C)C[N+](C)(C)C (centres unmarked),1.98
18,CCN1CCN(C(=O)NC(C(=O)N[C@@H]2C(=O)N3[C@@H]2SC(C)(C)[C@@H]3C(=O)O)c2ccccc2)C(=O)C1=O (some centres unmarked),2.04
19,C=C1c2cccc(O)c2C(O)=C2C(=O)[C@]3(O)C(O)=C(C(N)=O)C(=O)[C@@H](N(C)C)[C@@H]3[C@@H](O)[C@H]12,-0.0267
20,Oc1nc2ccccc2n1CCCN1CCC(n2c(O)nc3cc(Cl)ccc32)CC1,-1.5
21,C[C@H](COc1ccccc1)N[C@H](C)[C@H](O)c1ccc(O)cc1,0.0782

row,Structure (SMILES),B-score
1,NC[C@@H]1O[C@H](O[C@H]2[C@@H](O)[C@H](O[C@@H]3[C@@H](O)[C@H](N)C[C@H](N)[C@H]3O[C@H]3O[C@H](CN)[C@@H](O)[C@H](O)[C@H]3N)O[C@@H]2CO)[C@H](N)[C@@H](O)[C@@H]1O,1.53
2,CC#C[C@]1(O)CCC2C3CCC4=CC(=O)CCC4=C3[C@@H](c3ccc(N(C)C)cc3)C[C@@]21C (some centres unmarked),2.28
3,CN1CCC(=C2c3ccccc3CCc3sccc32)CC1,-0.3
4,CC(=O)OCC(CCn1cnc2cnc(N)nc21)COC(C)=O,0.28
5,CCC(=O)Oc1ccc2c(c1)CC[C@@H]1[C@@H]2CC[C@]2(C)[C@@H](OC(=O)CC)CC[C@@H]12,-3.91
6,COc1ccc(CCN2CCC(Nc3nc4ccccc4n3Cc3ccc(F)cc3)CC2)cc1,-0.484
7,Cc1nc2ccccc2n1Cc1ccc(Cl)cc1,6.45
8,Clc1ccc(Cn2c(CN3CCCC3)nc3ccccc32)cc1,0.738
9,CCOC(=O)C1=C[C@@H](OC(CC)CC)[C@H](NC(C)=O)[C@@H](N)C1,-0.221
10,Cc1c(-c2cnccn2)ssc1=S,1.58
11,Cc1c(NC(C)C)c(=O)n(-c2ccccc2)n1C,-2.14
12,Cc1c(NC(=O)c2cccnc2)c(=O)n(-c2ccccc2)n1C,12.5
13,Cc1c(N(C)C)c(=O)n(-c2ccccc2)n1C,2.34
14,CNC[C@H](O)[C@@H](O)[C@H](O)[C@H](O)CO [757068-L2],1.95
15,C[C@]1(Cn2ccnn2)C(C(=O)O)N2C(=O)CC2S1(=O)=O (some centres unmarked),-2.49
16,OC(CCN1CCCCC1)(c1ccccc1)C1CCCCC1 (centres unmarked),0.407
17,COc1c(N2CCNC(C)C2)c(F)cc2c(=O)c(C(=O)O)cn(C3CC3)c12 (centres unmarked),0.0884
18,C[C@@H]1CN(c2c(F)c(F)c3c(=O)c(C(=O)O)cn(C4CC4)c3c2F)C[C@H](C)N1,-1.44
19,CC[n+]1c(-c2ccccc2)c2cc(N)ccc2c2ccc(N)cc21,3.74
20,C[n+]1c2cc(N)ccc2cc2ccc(N)cc21,20.4
21,Nc1ccc2cc3ccc(N)cc3nc2c1,1.36

row,Structure (SMILES),B-score
1,O=C(O)/C=C/C(=O)O,0.597
2,CCCCCCCCCCCCCCCC(=O)OC/C=C(C)/C=C/C=C(C)/C=C/C1=C(C)CCCC1(C)C,-0.008
3,O=C(CCCN1CC=C(n2c(O)nc3ccccc32)CC1)c1ccc(F)cc1,-6.32
4,CCCc1cc(C(N)=S)ccn1,3.08
5,O=C(O)[C@H](O)[C@@H](O)[C@H](O)[C@H](O)CO,0.99
6,CCCCOc1ccc(C(=O)CCN2CCCCC2)cc1 [130801-L6],-2.14
7,N=C(N)c1ccc(OCCCCCOc2ccc(C(=N)N)cc2)cc1,15.2
8,CCCCOc1ccc(C(=O)CCN2CCCCC2)cc1 [130801-L5],-1.2
9,CC(C)(O/N=C(\C(=O)N[C@@H]1C(=O)N2C(C(=O)O)=C(C[n+]3ccccc3)CS[C@H]12)c1csc(N)n1)C(=O)O,1.87
10,CN[C@H](CC(C)C)C(=O)N[C@H]1C(=O)N[C@@H](CC(N)=O)C(=O)N[C@H]2C(=O)N[C@H]3C(=O)N[C@H](C(=O)N[C@H](C(=O)O)c4cc(O)cc(O)c4-c4cc3ccc4O)[C@H](O)c3ccc(c(Cl)c3)Oc3cc2cc(c3O[C@@H]2O[C@H](CO)[C@@H](O)[C@H](O)[C@H]2O[C@H]2C[C@](C)(N)[C@H](O)[C@H](C)O2)Oc2ccc(cc2Cl)[C@H]1O,-0.857
11,Oc1ccc2c3c1O[C@H]1[C@@H](O)CC[C@@]4(O)[C@@H](C2)N(CC2CCC2)CC[C@]314,0.0386
12,CN1CCC(=C2c3ccccc3Sc3ccccc32)CC1,-1.07
13,CN/C(=C/[N+](=O)[O-])NCCSCc1ccc(CN(C)C)o1,-2.02
14,CN/C(=C\[N+](=O)[O-])NCCSCc1csc(CN(C)C)n1,-0.177
15,CN/C(=C\[N+](=O)[O-])NCCSCc1ccc(CN(C)C)o1,14.6
16,COC(=O)/C=C/C(=O)OC,1.25
17,Nc1ccc(S(=O)(=O)Nc2ccc(Cl)nn2)cc1,1.1
18,COc1ccc(NS(=O)(=O)c2ccc(N)cc2)nn1,4.49
19,COc1cc(NS(=O)(=O)c2ccc(N)cc2)ncn1,3.08
20,CNC[C@H](O)[C@@H](O)[C@H](O)[C@H](O)CO [757068-L1],-0.164
